Assay results reported in PubChem BioAssay (NCATS).
Results filed as inconclusive are left out. The source made the active and inactive calls. Calls come from the whole dose curve; as a rule, active = well fitted inhibition curve with a large enough effect; inconclusive = small, poorly fitted or top-dose-only effect; inactive = flat fitted curve, though single readings scatter.

Key:
FAB9 = test: qHTS profiling for inhibitors of Plasmodium falciparum proliferation (AID 504749);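 note: 0% = DMSO vehicle and full inhibition = artemisinin control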; conditions: P. falciparum in erythrocytes, SYBR Green DNA, 72 h; series mostly up to 28.7 µM
Procedure, shortened: (§1)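 Parasite proliferation within erythrocytes, 72 h exposure. Endpoint: SYBR Green I fluorescence after overnight lysis at room temperature. Controls: 0.29 uM artemisinin, DMSO.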

GB4 = test: as above; conditions: P. falciparum in erythrocytes, SYBR Green DNA, 72 h; series mostly up to 28.7 µM
Procedure, shortened: as §1

HB3 = test: as above; conditions: P. falciparum in erythrocytes, SYBR Green DNA, 72 h; series mostly up to 28.7 µM
Procedure, shortened: as §1

ICS = test: as above; conditions: P. falciparum in erythrocytes, SYBR Green DNA, 72 h; series mostly up to 28.7 µM
Procedure, shortened: as §1

JCK = test: as above; conditions: P. falciparum in erythrocytes, SYBR Green DNA, 72 h; series mostly up to 28.7 µM
Procedure, shortened: as §1

N140 = test: as above; conditions: P. falciparum in erythrocytes, SYBR Green DNA, 72 h; series mostly up to 28.7 µM
Procedure, shortened: as §1

P93_24 = test: as above; conditions: P. falciparum in erythrocytes, SYBR Green DNA, 72 h; series mostly up to 28.7 µM
Procedure, shortened: as §1

P94_40 = test: as above; conditions: P. falciparum in erythrocytes, SYBR Green DNA, 72 h; series mostly up to 28.7 µM
Procedure, shortened: as §1

PAD = test: as above; conditions: P. falciparum in erythrocytes, SYBR Green DNA, 72 h; series mostly up to 28.7 µM
Procedure, shortened: as §1

PC15 = test: as above; conditions: P. falciparum in erythrocytes, SYBR Green DNA, 72 h; series mostly up to 28.7 µM
Procedure, shortened: as §1

PC26 = test: as above; conditions: P. falciparum in erythrocytes, SYBR Green DNA, 72 h; series mostly up to 28.7 µM
Procedure, shortened: as §1

PC49 = test: as above; conditions: P. falciparum in erythrocytes, SYBR Green DNA, 72 h; series mostly up to 28.7 µM
Procedure, shortened: as §1

SC27B = test: as above; conditions: P. falciparum in erythrocytes, SYBR Green DNA, 72 h; series mostly up to 28.7 µM
Procedure, shortened: as §1

TAB109 = test: as above; conditions: P. falciparum in erythrocytes, SYBR Green DNA, 72 h; series mostly up to 28.7 µM
Procedure, shortened: as §1

TAB113 = test: as above; conditions: P. falciparum in erythrocytes, SYBR Green DNA, 72 h; series mostly up to 28.7 µM
Procedure, shortened: as §1

TAB165 = test: as above; conditions: P. falciparum in erythrocytes, SYBR Green DNA, 72 h; series mostly up to 28.7 µM
Procedure, shortened: as §1

W2 = test: as above; conditions: P. falciparum in erythrocytes, SYBR Green DNA, 72 h; series mostly up to 28.7 µM
Procedure, shortened: as §1

CRL-7250 = normal cell line; test: Cytotoxic Profiling of Annotated Libraries Using Quantitative High-Throughput Screening (AID 1296008); conditions: Five cell lines viability, CellTiter-Glo ATP luminescence, 48-72 h; max response: active compounds read low; for max response: % is set by controls: 0 for no effect and ±100 for the full control effect
Procedure, shortened: (§2)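 Compounds were pin-transferred onto cells and incubated 48 or 72 hr at 37 degree Celsius, 95% humidity. CellTiter-Glo was added, plates sat 10 min at room temperature, then ATP-coupled luminescence was imaged as the viability read-out.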

HEK293 = test: as above; conditions: Five cell lines viability, CellTiter-Glo ATP luminescence, 48-72 h; max response: active compounds read low
Procedure, shortened: as §2

HaCat = test: as above; conditions: Five cell lines viability, CellTiter-Glo ATP luminescence, 48-72 h; max response: active compounds read low
Procedure, shortened: as §2
Note: nearly all actives have a fitted effect of over 60% in size.

CC(=O)CCC(=O)O
inactive: Potency (FAB9) | Potency (GB4) | Potency (HB3) | Potency (ICS) | Potency (JCK) | Potency (N140) | Potency (P93_24) | Potency (P94_40) | Potency (PAD) | Potency (PC15) | Potency (PC26) | Potency (PC49) | Potency (SC27B) | Potency (TAB109) | Potency (TAB113) | Potency (TAB165) | Potency (W2) | max response (CRL-7250) -8.02% | outcome (HEK293) | outcome (HaCat)

[O-][n+]1cccc(CO)c1
inactive: Potency (FAB9) | Potency (GB4) | Potency (HB3) | Potency (ICS) | Potency (JCK) | Potency (N140) | Potency (P93_24) | Potency (P94_40) | Potency (PAD) | Potency (PC15) | Potency (PC26) | Potency (PC49) | Potency (SC27B) | Potency (TAB109) | Potency (TAB113) | Potency (TAB165) | Potency (W2) | max response (CRL-7250) -1.91% | outcome (HEK293) | outcome (HaCat)

NCCNCCNCCNCCN
inactive: Potency (FAB9) | Potency (GB4) | Potency (HB3) | Potency (ICS) | Potency (JCK) | Potency (N140) | Potency (P93_24) | Potency (P94_40) | Potency (PAD) | Potency (PC15) | Potency (PC26) | Potency (PC49) | Potency (SC27B) | Potency (TAB109) | Potency (TAB113) | Potency (TAB165) | Potency (W2) | max response (CRL-7250) 3.13% | outcome (HEK293) | outcome (HaCat)

Cc1ccc(C(C)C)cc2c(C)ccc1-2
inactive: Potency (FAB9) | Potency (GB4) | Potency (HB3) | Potency (ICS) | Potency (JCK) | Potency (N140) | Potency (P93_24) | Potency (P94_40) | Potency (PAD) | Potency (PC15) | Potency (PC26) | Potency (PC49) | Potency (SC27B) | Potency (TAB109) | Potency (TAB113) | Potency (TAB165) | max response (CRL-7250) 3.16% | outcome (HEK293) | max response (HaCat) -2.06%

NCC(=O)CCC(=O)O
inactive: Potency (FAB9) | Potency (GB4) | Potency (HB3) | Potency (ICS) | Potency (JCK) | Potency (N140) | Potency (P93_24) | Potency (P94_40) | Potency (PAD) | Potency (PC15) | Potency (PC26) | Potency (PC49) | Potency (SC27B) | Potency (TAB109) | Potency (TAB113) | Potency (TAB165) | max response (CRL-7250) -2.12% | outcome (HEK293) | max response (HaCat) -9.5%
